RGS8-Gao – modulates binding of RGS8 to human Galphao; P09471; actives 0.34% (n = 220,000); multiplexed bead flow cytometry; actives lie on both sides; response (percent of control binding), % at 10 µM; in the data active = response below about 60% or above about 140%; inactive = in between;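 note: Galphao activated as the GDP aluminium fluoride complex binding bead-coupled RGS8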
Target sequence (P09471 whole entry, looked up): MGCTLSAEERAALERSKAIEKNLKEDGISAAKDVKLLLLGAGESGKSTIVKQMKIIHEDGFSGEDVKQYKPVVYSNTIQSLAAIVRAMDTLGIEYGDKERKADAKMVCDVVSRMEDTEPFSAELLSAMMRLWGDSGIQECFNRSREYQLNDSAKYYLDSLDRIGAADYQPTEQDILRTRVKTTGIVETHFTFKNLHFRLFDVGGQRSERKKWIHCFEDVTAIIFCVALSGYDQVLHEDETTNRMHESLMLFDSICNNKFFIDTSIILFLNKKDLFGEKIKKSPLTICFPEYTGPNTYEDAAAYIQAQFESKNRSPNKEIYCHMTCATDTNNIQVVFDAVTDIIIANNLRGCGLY
RGS7-Gao reg – modulates binding of RGS7 to human Galphao; actives 0.35% (n = 220,000); P09471; AID 1439; binding response (% of control), % at 10 µM; Multiplexed bead flow cytometry; actives lie on both sides; in the data active = binding response below about 49% or above about 150%; inconclusive = no clear call, values can overlap the other calls; inactive = in between;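 note: fluorescent Galphao held in activated GDP-AlF4 state binding bead-coupled RGS7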
RGS4-Gao reg – modulates binding of RGS4 to human Galphao. P09471. Multiplexed bead flow cytometry; actives lie on both sides. binding response (% of control), % at 10 µM. actives 0.33% (n = 220,000); in the data active = binding response below about 49% or above about 150%; inactive = in between;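 note: fluorescent Galphao activated with aluminum fluoride binding bead-coupled RGS4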
RGS16-Gao HTS – RGS16-Galphao interaction regulator (human); binding response (% of control), % at 10 µM; actives 0.38% (n = 220,000); bead-based flow cytometry RGS16-Galphao binding, fluorescence; actives lie on both sides;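 note: Galphao activated by GDP with aluminum fluoride before binding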
Target sequence (O15492 whole entry, looked up): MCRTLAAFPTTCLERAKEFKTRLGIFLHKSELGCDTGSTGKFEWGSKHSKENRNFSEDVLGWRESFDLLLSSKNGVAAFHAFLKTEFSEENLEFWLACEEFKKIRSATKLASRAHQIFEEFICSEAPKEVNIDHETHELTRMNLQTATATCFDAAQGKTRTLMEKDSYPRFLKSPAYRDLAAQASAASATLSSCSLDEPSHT
Target sequence (P09471 whole entry, looked up): as the sequence (P09471 whole entry, looked up) above
GSH fluor – compound fluoresces at 488/530 nm on GSH beads. actives 0.25% (n = 190,000). GSH beads flow cytometry, compound fluorescence 488/530 nm; hits give high values. fluorescence (KMESF) at 10 µM; in the data active = fluorescence above about 89;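 note: glutathione beads carrying GST-tagged Bcl family fusion proteins plus one bare bead set; values are compound well signal with DMSO vehicle wells as background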
Avidin fluor – avidin bead compound fluorescence profile. actives 0.38% (n = 220,000). AID 1775. fluorescence (KMESF) at 10 µM. Avidin beads, compound fluorescence 488/530 nm, flow cytometry; hits give high values; in the data active = fluorescence above about 47
RGS-Gao – regulators of human RGS4-Galphao interaction; shares compounds with RGS16-Gao HTS; actives 99% (n = 1,600); RGS4–Galpha-o binding response, % at 10 µM; AID 1504; multiplexed bead flow cytometry, RGS–Galpha-o binding;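 note: fluorescently labeled Galpha-o bound to GDP with aluminium fluoride binding biotinylated RGS beads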
Biotin-avidin – interferes with biotinylated probe binding to avidin beads; shares compounds with RGS16-Gao HTS; streptavidin beads, fluorescein-biotin binding, flow cytometry; inhibition, % at 10 µM; 1,700 tested, under 10 active;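 active = inhibition above 50%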;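 note: median green fluorescence of gated singlet beads compared with DMSO control wells; 0% = DMSO wells and 100% = complete loss of bead fluorescence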
RGS8-Gao confirm – RGS8-Galphao interaction regulation, single point confirmation | shares compounds with RGS16-Gao HTS | bead-based flow cytometry RGS8-Galphao binding, fluorescence; actives lie on both sides | binding response (% of control), % at 10 µM | actives 3% (n = 1,700); in the data active = binding response below about 72% or above about 130%; inactive = in between;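 note: Galphao activated as GDP AlF4 complex before binding bead RGS8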
RGS7-Gao single – RGS7-Galphao interaction regulation, single point confirmation | shares compounds with RGS16-Gao HTS | bead-based flow cytometry RGS7-Galphao binding; actives lie on both sides | response (percent of control binding), % at 10 µM | actives 7.8% (n = 1,700) | AID 1837; in the data active = response below about 75% or above about 130%; inactive = in between;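 note: fluorescent Galphao activated with GDP and aluminum fluoride binding bead-coupled RGS7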
RGS16-Gao single – confirmation of regulators of human RGS16-Galphao interaction; response (% of control binding), % at 10 µM; shares compounds with RGS16-Gao HTS; AID 1838; actives 4% (n = 1,700); bead-based flow cytometry, RGS16-Galphao binding; actives lie on both sides; in the data active = response below about 74% or above about 130%; inactive = in between;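 note: Galphao activated as the GDP aluminium fluoride complex binding bead-coupled RGS16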
RGS4-Gao confirm – confirmation of regulators of human RGS4-Galphao interaction; shares compounds with RGS16-Gao HTS; RGS4-Galphao binding, multiplexed bead flow cytometry; actives lie on both sides; binding response (% of control), % at 10 µM; actives 4% (n = 1,700); in the data active = binding response below about 74% or above about 130%; inactive = in between
RGS19-Gao conf – RGS19-Galphao interaction regulation, single point confirmation | actives 5% (n = 1,700) | shares compounds with RGS16-Gao HTS | AID 1841 | bead-based flow cytometry RGS19-Galphao binding; actives lie on both sides | response (percent of control binding), % at 10 µM; in the data active = response below about 50% or above about 160%; inactive = in between;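 note: 100% = no compound control and 0% = blank background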
* = called active by the depositor; i = inactive; ? = inconclusive; / = no result given; [ ] = another dose, or the depositor's remark. Most compounds without a hit are left out; they make up all but 1.2% or so of the library. Unless noted, the rule behind the calls is not given here.

SMILES	RGS8-Gao	RGS7-Gao reg	RGS4-Gao reg	RGS16-Gao HTS	GSH fluor	Avidin fluor	Biotin-avidin	RGS8-Gao confirm	RGS7-Gao single	RGS16-Gao single	RGS4-Gao confirm	RGS19-Gao conf	others
CCc1c(C)nc2nc(NC(C)=O)[nH]n2c1=O	96.1	94.3	90.9	91.6	23	38	/	/	/	/	/	/
C=CCN1C(=O)S/C(=C\c2ccc3c(c2)n(C)c(=O)n3C)C1=O	87.3	97.2	97.0	52.3	10	1	/	/	/	/	/	/
c1ccc(Nc2c(-c3ccco3)nc3ccccn23)cc1	99.3	93.9	94.9	95.4	4	14	/	/	/	/	/	/
Cc1nnc(N2CCOCC2)c2nn(-c3ccccc3)c(C)c12	146.9*[activator]	145.7	148.8	221.3	11	11	0.7	102.9	116.9	104.7	113.2	103.3	RGS-Gao=148.8*
Cc1ccc(C(c2c(C)[nH][nH]c2=O)c2c(C)[nH][nH]c2=O)cc1[N+](=O)[O-]	97.7	95.3	92.6	98.4	20	13	/	/	/	/	/	/
O=C(C1CCCC1)N1CCC(CO)(Cc2ccccc2Cl)CC1	103.2	101.0	102.4	103.6	15	10	/	/	/	/	/	/
Cc1cc(Br)cc(C)c1NC(=O)c1ccc(C#N)cc1F	103.0	?	99.8	97.8	15	8	/	/	/	/	/	/
O=C(Nc1ccc2c(c1)OCO2)C1CC(c2ccc(F)cc2)=NO1 (stereo not given)	99.8	87.6	83.8	93.7	33	5	/	/	/	/	/	/
COc1cc2[nH]c(=S)n(C3CCCC3)c(=O)c2cc1OC	117.4	107.7	99.2	181.7*[activator]	41	4	2.6	103.9	103.5	102.2	103.3	115.8	RGS-Gao=99.2*
CCNc1ccc2noc3c2c1C(=O)c1ccccc1-3	55.0*	45.6*	46.6*	42.7	14	7	0.1	68.8*	62.9*	65.8*	68.8*	115.9
Cc1ccc(OC(=S)Nc2ccc(O)cc2)cc1	106.2	104.6	98.8	110.3	21	5	/	/	/	/	/	/
Cc1ccc(C(=O)COC(=O)CNC(=O)CN2C(=O)c3ccccc3C2=O)cc1	108.4	104.0	104.6	123.5	13	12	/	/	/	/	/	/
OCCC1CN(Cc2cccn2-c2nccs2)CCN1C1CCCCC1 (stereo not given)	96.7	94.0	96.5	97.5	17	6	/	/	/	/	/	/
Cc1cccc(C(=O)N[C@H](C(=O)Nc2cccc(S(=O)(=O)N3CCCC3)c2)C(C)C)c1	103.2	?	108.8	109.5	/	16	/	/	/	/	/	/
Cc1nc(N2CCCCC2)c(C#N)c(C)c1[N+](=O)[O-]	104.8	147.7	156.2*[activator]	133.4	25	16	-0.1	101.8	97.2	101.5	95.8	103.3
CN(C)C(=O)CSc1nnc(-c2ccc(F)cc2)c2ccccc12	50.9*	?	27.9*	30.6	/	1	-1.0	104.8	111.5	105.9	108.4	97.3
c1ccc2c(C3=NNC(=NC4CCCCC4)SC3)c[nH]c2c1	79.5	95.1	96.0	5.2*	5	8	0.3	102.2	100.9	102.8	105.1	97.2	RGS-Gao=96.0*
CCCCN=Cc1c(C)[nH]n(-c2ccccc2)c1=S	101.7	110.2	104.5	105.2	14	11	/	/	/	/	/	/
CC(NC(=O)c1ccc(S(=O)(=O)C(F)F)cc1)c1ccccc1 (stereo not given)	100.0	?	101.9	101.0	14	8	/	/	/	/	/	/
COc1cc(C(=O)OC(C)CN2CCCC2)cc(OC)c1OC (stereo not given)	48.6*	43.8*	46.6*	42.4	25	6	0.2	105.0	105.2	110.7	107.1	118.1
COc1ccc(NC2(c3ccccc3)OC(=O)c3ccccc32)cc1 (stereo not given)	/	/	/	/	14	/	0.3	105.2	104.3	104.7	103.9	111.3
O=C(NN=C1CCCCCC1)c1ccc(Br)o1	140.8*[activator]	119.6	115.2	326.8*[activator]	8	13	-0.9	113.2	115.5	114.9	110.6	123.6	RGS-Gao=115.2*
O=C(c1cnccn1)N(Cc1ccco1)C1(C(=O)NC2CCCC2)CCCCC1	100.0	102.5	100.3	104.6	49	13	/	/	/	/	/	/
Cc1ccc(NC(CC(=O)c2ccccc2)C(=O)O)cc1Cl (stereo not given)	98.1	?	98.3	96.2	/	4	/	/	/	/	/	/
O=c1[nH]c2ccccc2nc1/C=C/c1ccc(Cl)cc1	/	/	/	/	10	/	0.3	101.2	99.2	100.8	101.6	101.8
SMILES	RGS8-Gao	RGS7-Gao reg	RGS4-Gao reg	RGS16-Gao HTS	GSH fluor	Avidin fluor	Biotin-avidin	RGS8-Gao confirm	RGS7-Gao single	RGS16-Gao single	RGS4-Gao confirm	RGS19-Gao conf	others
O=C(CSc1ncn[nH]1)c1cc2ccccc2o1	111.9	243.0*[activator]	265.4*[activator]	219.4*[activator]	22	33	-0.7	98.2	99.9	96.1	96.0	70.2
O=S(=O)(NCC1CCCO1)c1ccc(Cl)nc1 (stereo not given)	/	/	/	/	/	/	-1.5	109.2	109.4	108.0	109.3	105.5
O=C(CN1CCC(n2nnc3cc(F)ccc32)CC1)Nc1ccc2c(c1)CCC2	/	/	/	/	21	/	1.6	99.5	99.6	98.9	100.4	91.7
COc1ccc(NC(=S)NCCc2ccc(F)cc2)c(OC)c1	65.9	91.7	87.9	19.3*	9	2	-1.3	99.9	99.2	97.7	100.1	95.2	RGS-Gao=87.9*
C/C(Cc1ccccc1)=N\NC(=O)CNC(=O)c1ccccc1Br	72.7	86.1	87.5	16.6*	4	6	-0.4	101.0	74.9*	93.0	79.7	83.4	RGS-Gao=87.5*
CC(C)c1nc(Cl)c(C#N)c2c1CCCC2	98.2	100.0	93.4	90.9	10	6	/	/	/	/	/	/
CCCOC(=O)c1ccc(OC(=O)c2ccco2)cc1	122.1	136.6	175.7*[activator]	i	11	12	-0.9	99.5	92.0	100.8	99.9	102.1
